HT1080 IDH1KD tx: HT-1080 IDH1 knockdown cell toxicity (counter line). HT-1080 IDH1 knockdown viability, ATP luminescence, 48 h. actives 2% (n = 360,000). AID 686971. Potency, µM (top dose mostly 46.1 µM), without a hit: top-dose activity, negative = toxicity, actives largely listed as cytotoxic;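 further: potency means the concentration at half of the fitted maximal effect; 0% = DMSO wells and -100% = cell-free medium wells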
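% activity derives from luminescence (CellTiter-Glo), normalised to DMSO and no-cell wells. HT-1080-IDH1KD cells, 750/well, had 48 h compound exposure at 37 °C.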
IL-1B inflam inh: inflammasome signaling inhibition, IL-1 beta readout. actives 4.7% (n = 360,000). THP-1 LPS/ATP IL-1B secretion, AlphaLISA, 16 h; stronger effect = lower value. activity change, % at 57.5 µM; in the data active means activity change below about -50%; inconclusive means mostly about -30% to -49%; further: on the % scale 0 is the no-effect control and ±100 the full control effect
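THP-1 cells pretreated 1 hr with compounds (up to 57.5 uM final), then stimulated with LPS (250 ng/mL final) plus ATP (1.25 mM final); secreted IL-1B measured by AlphaLISA after 16 hr, decreased signal indicating inhibition.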
TGFb SMAD3 inh: blocks TGF-b signaling. HepG2 CAGA-GFP TGF-b/SMAD3 reporter, GFP fluorescence, 18 h; TGF-beta stimulated, 500 pg/mL final. Potency, µM (series often up to 46.1 µM), for inactives: top-dose activity, negative = inhibition, actives largely listed as inhibitors. actives 1.2% (n = 410,000). AID 588855; further: potency means the concentration at half of the fitted maximal effect; on the % scale 0 is the no-effect control and ±100 the full control effect; nearly all actives have a fitted effect of over 65% in size
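Per well, imaged GFP fluorescence of HEPG2 CAGA-GFP cells gives the signal; cells get compound, then TGF-beta (500 pg/mL final), 18 h at 37 degrees C; %Activity versus -TGF-beta and +DMSO controls.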
HepG2 viability: HepG2 cytotoxicity, counter-screen for TGF-b inhibitors. Potency, µM (series often up to 46.1 µM), for the others: at the highest dose activity change, negative = cytotoxicity, hits mostly cytotoxic. actives 0.76% (n = 410,000). AID 588856. HepG2 CAGA-GFP viability, ATP luminescence, 18 h; further: potency means the concentration at half of the fitted maximal effect
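CellTiter-Glo luminescence gave cytotoxicity after 18 hours at 37 degrees C. The cells were HepG2 CAGA-GFP in 1% FBS DMEM, stimulated with 500 pg/mL TGF-beta after compound addition. %Activity was normalised to no-cell wells (complete cell-killing) and DMSO (no toxicity), and curves were fitted and classified.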
HT1080NT lethal: kills 2HG-producing HT-1080-NT fibrosarcoma cells | AID 686970 | Potency, µM (series often up to 46.1 µM), inactives show top-dose activity, negative = less viability, most hits filed as cytotoxic | actives 1.6% (n = 360,000) | HT-1080-NT fibrosarcoma viability, CellTiter-Glo ATP luminescence, 48 h;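 further: NT is the 2HG producing partner of a matched IDH1 knockdown line; potency means the concentration at half of the fitted maximal effect; 0% = DMSO-treated cells and -100% = media-only wells without cells; nearly all actives have a fitted effect of over 55% in size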
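Compounds were tested in concentration-response format on HT-1080-NT cells for 48 hours at 37 degrees C. Cell viability came from CellTiter-Glo luminescence; curves were classified by r2, response magnitude and activity.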
Giardia kill: Giardia lamblia killing | Giardia lamblia trophozoite viability | activity change, % at 7.66 µM, hits read low | actives 0.15% (n = 340,000) | AID 540267; in the data active means activity change below about -80%; inconclusive means between about -30% and that limit;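 further: parasites exposed to compound for two days anaerobically before the ATP read; on the % scale 0 is the no-effect control and ±100 the full control effect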
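Viability, read as ATP luminescence: trophozoites at 100 cells/well, compound added, 48 hrs anaerobic at 37 deg C, then 15-30 min room-temperature development before reading.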
The depositor's hits bear a star; ? = inconclusive; . = no result shown; [ ] = dose if it differs, or a comment. Compounds with a hit are over-represented: about 6.5% of the library has one in this group of screens. Unless noted, the call rests on the fitted dose curve; in most records, active means well fitted curve in the direction sought with a large enough effect; inconclusive means small, poorly fitted or top-dose-only effect, or another doubt; inactive means no such curve, though single readings can be large; an effect the other way counts as inactive or inconclusive.

SMILES	HT1080 IDH1KD tx	IL-1B inflam inh	TGFb SMAD3 inh	HepG2 viability	HT1080NT lethal	Giardia kill
NC(=O)c1cc(N2C(=O)C=CC2=O)ccc1Cl	16µM*	0	-13%	0%	?	12
Cc1ccccc1NC(=O)Cn1nnc(C(=O)NCc2cccs2)c1N	.	.	5%	12%	.	.
O=C(c1cc(-c2ccncc2)nc2ccccc12)N1CCN(c2ccccn2)CC1	5.6µM*	8	38%	-18%	7.9µM*	-8
COc1ccc(N2C(=O)CC(Sc3nc(C)c4c(n3)CCCC4)C2=O)cc1 (stereo unspecified)	?	52	14%	-20%	15µM*	-11
COc1ccccc1CN1CCN(C(CC(C)C)c2nnnn2Cc2cccs2)CC1 (stereo unspecified)	-2%	?	0%	-24%	-8%	11
COc1ccccc1N1CCN(C(=S)Nc2ccc3nc(N4CCOCC4)cc(C)c3c2)CC1	?	-168*	-23%	2%	0%	-28
CC(C)N1CCc2c(sc(NC(=O)c3cc4cc([N+](=O)[O-])ccc4s3)c2C(N)=O)C1	?	121	?	13µM*	?	?
N#CC1=C(N)NC(SCc2ccc(Br)cc2)=C(C#N)C12CCCCC2	1%	-10	?	-21%	2%	4
Cc1cccc(C(=O)N/C(=C/c2ccco2)C(=O)N2CCCCCC2)c1	-2%	-15	9%	-7%	-1%	4
Cc1ccc(/C=C(\NC(=O)c2ccccc2)C(=O)N2CCCCC2)cc1	2%	-1	-10%	-1%	2%	2
CCOC(=O)Cn1cc(/C=C(/C#N)C(=O)NC(C)C)c2ccccc21	2%	-1	13%	3%	5%	39
CCCCNc1c(-c2ccc(OC)c(SC3CCCCC3)c2)nc2ccc(C)cn12	?	-59*	18µM*	13µM*	?	-26
Cc1ccc([C@H]2C(C#N)=C(N)Oc3cc(C)oc(=O)c32)o1	-8%	-106*	4%	2%	?	28
O=C(NCCCc1nc2ccccc2n1Cc1cccc(Cl)c1)C1CCCCC1	.	.	?	-39%	.	.
Cc1ccc(C(NC(=O)NCCCN2CCOCC2)=C(Cl)Cl)cc1F	-1%	-51*	?	-19%	-21%	10
O=C(CSc1ncn[nH]1)Nc1ccc(Cl)c(Cl)c1	-20%	-52*	-6%	6%	-14%	-7
O=C(C[C@H]1C/C=C\C[C@@H](Cc2ccc(F)cc2)C(=O)O[C@H](c2ccccc2)CNC1=O)N[C@@H](CO)Cc1ccccc1	10%	21	-5%	0%	-10%	-13
CC1(Cc2cccc(F)c2)C(=O)Nc2ccc(-c3cccnc3)cc21 (stereo unspecified)	0%	83	-6%	-24%	-6%	.
OC(c1ccc(F)cc1)c1nc(-c2cccc(C(F)(F)F)c2)cs1 (stereo unspecified)	?	-14	?	-59%	?	.
Cc1ccc(NC(=O)C2Oc3ccccc3OC2C)cc1 (stereo unspecified)	-3%	12	-5%	-8%	-4%	-7
COc1ccc(OC)c(/C=N/NC(=O)c2cc3c(OC)cccc3[nH]2)c1	-7%	-29	7%	-48%	-3%	-7
Cc1ccc(-n2[nH]c(C)c(/C=N/NC(=O)c3ccc(O)cc3O)c2=O)cc1	10µM*	220	-9%	-51%	2.1µM*	-25
COc1ccc(OC)c(-c2nc(Nc3ccccc3C)sc2CC(=O)O)c1	.	.	3%	-7%	.	.
N#C/C(=N\Nc1ccc(Cl)cc1)C(N)=S	2.3µM*	-81*	?	-37%	9.2µM*	2
CC(C)Cc1nnc(NC(=O)c2ccc(N3CCCC3=O)cc2)s1	11%	-16	3%	-17%	3%	21
SMILES	HT1080 IDH1KD tx	IL-1B inflam inh	TGFb SMAD3 inh	HepG2 viability	HT1080NT lethal	Giardia kill
O[C@@H]1CN(Cc2ccc(-n3cccn3)cc2)CC[C@H]1N1CCN(c2ccccc2F)CC1	-14%	-62*	?	-33%	?	-12
COc1cccc(C(=O)Nc2ccc(Oc3cccc(C(F)(F)F)c3)nc2)c1	?	-80*	-1%	-46%	?	-22
Cc1ccc(S(=O)(=O)N2C[C@H]3N(C(=O)OC(C)C)N(C(=O)OC(C)C)C[C@H](OC(=O)NCc4ccccc4F)[C@@]3(O)C2)cc1	-13%	-25	-21%	-15%	-18%	.
O=C(Nc1ccc2c(c1)OCCO2)c1ccc(Br)s1	-1%	-76*	-8%	-20%	-5%	-16
O=c1[nH]c(=S)[nH]c2c1C(c1ccc(Cl)cc1)OC(CCc1ccccc1)C2 (stereo unspecified)	1%	11	?	2%	7%	.
CCN(CC)S(=O)(=O)c1ccc2c(c1)C(=NO)c1cc(S(=O)(=O)N(CC)CC)ccc1-2	7.3µM*	-23	?	-55%	18µM*	19
Cc1ccc2c(c1)C1CN(C)CCC1N2C(=O)COc1ccc(N(C)C(=O)C(C)(C)C)cc1 (stereo unspecified)	0%	-76*	-1%	2%	-3%	9
Cn1cccc([N+](=O)[O-])c1=O	-3%	-17	-5%	-5%	2%	.
CN(Cc1cnc2nc(N)nc(N)c2n1)c1ccc(C(=O)NC(CCC(=O)O)C(=O)O)cc1C(F)(F)F (stereo unspecified)	0.15µM*	0	-25%	-63%	?	-4
Cc1cc(/C=C2\Cc3ccccc3C2=O)c(C)n1-c1ccccc1	0%	-62*	-24%	-15%	-3%	?
CSCC(C)N1CCC(CO)(CCCc2ccccc2)CC1 (stereo unspecified)	-2%	9	39%	0%	-16%	-2
COC(=O)c1ccc(OC)cc1OCC(=O)N1CCN(c2ccc(F)cc2)CC1	7%	17	?	-2%	-2%	-3
Cc1ccc2cccc(OCc3cccc([N+](=O)[O-])c3)c2n1	0%	-51*	-5%	-19%	0%	-11
CCCCC(=O)Oc1ccc2oc(-c3ccc(OC)cc3)cc(=O)c2c1	.	.	-23%	-12%	.	.
Cc1cccc(NC(=O)c2sc(Cl)nc2C)c1C	1%	4	-16%	12%	-3%	-23
COc1ccc(C2=NOC(C(=O)NCc3ccccn3)C2)cc1 (stereo unspecified)	-3%	19	4%	-20%	-3%	0
Cc1ccc(NC(=S)N2CCC(c3nc4ccccc4s3)CC2)cc1C	-29%[9.24 µM]	-65*	?	-8%	?	1
CCN(CC)C(=O)CSc1nc2sc3c(c2c(=O)n1CCCOC)CCC3	-3%	-55*	9%	-7%	-7%	10

Source: PubChem
